Reference: PubChem BioAssay

Biological target: Epidermal growth factor receptor (Homo sapiens) (UniProt P00533)
Assay: EGFR binders on small-molecule microarrays, primary screen, biochemical, small-molecule microarray, 635 nm fluorescence (AID 1104);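 also: score merges 667 nm emission intensity with spot signal to noise over triplicate slides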
Conditions: EGFR binding, higher = more signal

Epidermal growth factor receptor (Homo sapiens), sequence (P00533 whole entry, looked up): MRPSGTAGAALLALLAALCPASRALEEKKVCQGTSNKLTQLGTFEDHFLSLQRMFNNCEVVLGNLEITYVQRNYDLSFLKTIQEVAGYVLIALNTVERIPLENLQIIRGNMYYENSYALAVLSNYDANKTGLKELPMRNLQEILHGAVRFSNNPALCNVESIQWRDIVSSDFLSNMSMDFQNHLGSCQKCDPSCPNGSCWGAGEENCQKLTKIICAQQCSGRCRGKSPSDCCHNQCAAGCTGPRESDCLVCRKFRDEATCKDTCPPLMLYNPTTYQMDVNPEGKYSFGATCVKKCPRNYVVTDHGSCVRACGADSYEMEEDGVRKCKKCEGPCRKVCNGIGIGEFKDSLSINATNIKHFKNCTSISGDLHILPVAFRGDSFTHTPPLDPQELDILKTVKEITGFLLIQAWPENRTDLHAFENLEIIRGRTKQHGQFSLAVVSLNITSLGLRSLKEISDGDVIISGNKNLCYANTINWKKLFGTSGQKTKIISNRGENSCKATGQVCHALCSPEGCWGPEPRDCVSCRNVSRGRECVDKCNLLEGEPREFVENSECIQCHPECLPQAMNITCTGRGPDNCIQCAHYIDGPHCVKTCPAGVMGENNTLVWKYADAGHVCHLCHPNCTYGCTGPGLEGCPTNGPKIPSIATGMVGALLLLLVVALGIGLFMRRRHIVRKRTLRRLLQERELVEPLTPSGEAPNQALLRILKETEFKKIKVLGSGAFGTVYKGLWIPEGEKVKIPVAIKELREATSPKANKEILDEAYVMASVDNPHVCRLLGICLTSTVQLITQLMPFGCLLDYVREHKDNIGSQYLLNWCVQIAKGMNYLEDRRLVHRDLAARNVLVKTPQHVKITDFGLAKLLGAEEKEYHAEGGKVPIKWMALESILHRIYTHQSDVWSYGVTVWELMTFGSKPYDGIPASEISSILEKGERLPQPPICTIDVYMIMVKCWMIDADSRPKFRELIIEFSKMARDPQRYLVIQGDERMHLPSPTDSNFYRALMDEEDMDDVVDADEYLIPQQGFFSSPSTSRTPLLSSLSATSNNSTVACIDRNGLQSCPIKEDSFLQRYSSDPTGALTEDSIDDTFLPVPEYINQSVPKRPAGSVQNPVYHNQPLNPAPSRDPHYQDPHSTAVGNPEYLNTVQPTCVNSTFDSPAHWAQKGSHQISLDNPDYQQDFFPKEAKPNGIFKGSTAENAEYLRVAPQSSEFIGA

SMILES	composite z-score
C=C[C@@H](O)[C@H]1CC(c2ccccc2)=NO1	0.449
COC(=O)[C@]1(Cc2ccccc2CN=[N+]=[N-])N=C(c2ccc(OCCCO)cc2)O[C@@H]1c1ccccc1CN=[N+]=[N-]	-0.267
O=C1C2C=CC(C(O)c3cccc4ccccc34)N(Nc3ccccc3)C2C(=O)N1c1ccccc1 (stereo not given)	0.346
O=C(O)[C@@]1(Cc2ccccc2)COC(c2ccc(OCCCO)cc2)=N1	-0.645
O=C1c2ccccc2[C@](Cc2ccccc2I)(C(=O)NC2CC2)[C@H](c2ccc(CO)cc2)N1Cc1ccccc1Cl	-0.0191
O=C(NCc1ccccc1)[C@]1(Cc2ccccc2)N=C(c2ccc(OCCCO)cc2)O[C@@H]1c1ccccc1	0.178
COCCCNC(=O)[C@@H]1c2ccccc2C(=O)N(Cc2cc(F)cc(C(F)(F)F)c2)[C@H]1c1ccc(CO)cc1	-1.47
COC(=O)[C@@]1(Cc2ccc(OC)cc2)[C@H]2c3cc(C(=O)N4CCCC4)n(CCF)c3C[C@H]2CN1C(=O)c1ccccc1	1.46
Cc1ccc(C(C)CC(O)C2C=CC3C(=O)N(Cc4ccccc4)C(=O)C3N2n2cnnc2)o1 (stereo not given)	0.0138
CN1C(=O)C2C=CC(C(O)c3cccc4ccccc34)N(NC(=O)OC(C)(C)C)C2C1=O (stereo not given)	-0.0459
O=C1N(Cc2ccccc2)c2ccccc2[C@H]2OC(c3ccc(OCCCO)cc3)=N[C@@]12CCS(=O)(=O)c1ccccc1	0.385
COC(=O)[C@@]1(Cc2ccccc2)[C@H]2c3cc(C(=O)N4CCCC4)n(Cc4ccccc4)c3C[C@H]2CN1C(=O)c1ccccc1	0.0075
CCOC(=O)C[C@H]1[C@H](OC(=O)c2ccccc2-c2ccccc2)[C@@H](NC(=O)c2ccccc2)c2cc(OCCCO)ccc2N1C(=O)Cc1ccc(OC)cc1	-0.104
COc1ccccc1CN1C(=O)c2ccccc2[C@@H](C(=O)NCC(C)C)[C@@H]1c1ccc(CO)cc1	-0.318
COC(=O)C(CC#Cc1ccc2c(c1)[C@]1(C(=O)N2)[C@H](c2ccc(O)cc2)N2[C@H](c3ccccc3)[C@H](c3ccccc3)OC(=O)[C@H]2[C@@H]1C(N)=O)C(=O)OC	-0.856
CCCC[C@@H](O)C1=C(COc2ccccc2)Cn2c(=O)n(-c3ccccc3)c(=O)n2[C@H]1CO	0.111
NC(=O)[C@H]1[C@@H]2C(=O)O[C@@H](c3ccccc3)[C@@H](c3ccccc3)N2[C@@H](c2ccc(O)cc2)[C@]12C(=O)Nc1ccc(C#CC3(O)CCCCCC3)cc12	0.53
CCCN1C(=O)[C@@]2(Cc3ccccc3)N=C(c3ccc(OCCCO)cc3)O[C@H]2c2ccccc21	0.234

SMILES	composite z-score
COC(=O)[C@@]1(Cc2ccc(OC)cc2)[C@H]2c3cc(C(=O)N4CCCC4)n(CCc4ccc(O)c(OC)c4)c3C[C@H]2CN1C(=O)c1ccccc1	-0.481
COCCOC(=O)N1C(=O)[C@@]2(c3cc(C#Cc4ccc(OC)cc4)ccc31)[C@H](C(=O)N1CCc3cc(OC)c(OC)cc3C1)[C@H]1C(=O)O[C@H](c3ccccc3)[C@H](c3ccccc3)N1[C@@H]2c1ccc(OCCO)cc1	0.595
C[N+](C)(C)CCCCCCNC(=O)[C@@H]1C[C@@H]2C(=O)NCC(=O)N2[C@@H]1c1ccc(O)cc1	0.0357
COCCCNC(=O)[C@]1(CCS(=O)(=O)c2ccccc2)N=C(c2ccc(OCCCO)cc2)O[C@@H]1c1ccccc1	0.304
C[C@@]1([C@@H](NC(=O)c2cccs2)c2ccc(-c3ccccc3)cc2)C[C@H]1C1CCCCC1	-0.84
COc1cccc(C[C@H]2C[C@@H](CO[Si](C(C)C)(C(C)C)C(C)C)N3C(=O)[C@]4(C(C)=O)O[C@]23[C@H]2C(=O)N(C)C(=O)[C@H]24)c1	0.468
[N-]=[N+]=Nc1ccccc1[C@@H]1OC(c2ccc(OCCCO)cc2)=N[C@]1(CCS(=O)(=O)c1ccccc1)C(=O)NCc1ccccc1	0.0329
C=CC[C@@]1(C(=O)NCCN2CCOCC2)N=C(c2ccc(OCCCO)cc2)O[C@@H]1c1ccccc1	0.802
COC(=O)C(CC#Cc1ccc2c(c1)[C@]1(C(=O)N2)[C@H](c2ccc(OCCO)cc2)N2[C@H](c3ccccc3)[C@H](c3ccccc3)OC(=O)[C@H]2[C@@H]1C(=O)O)C(=O)OC	0.194
COC(=O)c1ccc(OC)c(/C=C\CC(CCc2ccccc2)OC(C)=O)c1 (stereo not given)	-0.309
COCC1=C([C@H](O)CCc2ccccc2)[C@H](CO)[C@@H]2C(=O)N(C)C(=O)[C@@H]2C1	0.456
COc1cc(NN2C(C(O)c3ccc(I)cc3)C=CC3C(=O)N(C)C(=O)C32)cc(OC)c1OC (stereo not given)	-0.391
CC(C)N1C(=O)c2ccccc2[C@](C)(C(=O)O)[C@@H]1c1ccc(CO)cc1	-1.35
NC(=O)NCC#Cc1ccc2c(c1)[C@]1(C(=O)N2)[C@H](c2ccc(O)cc2)N2[C@H](c3ccccc3)[C@H](c3ccccc3)OC(=O)[C@H]2[C@@H]1C(N)=O	-0.341
CCCCC(CC)C(O)C1C=CC2C(=O)NC(=O)C2N1Nc1ccccn1 (stereo not given)	-0.035
COC(=O)[C@@]1(Cc2ccccc2)[C@H]2c3cc(C(=O)N4CCCC4)n(Cc4ccc(OC(F)(F)F)cc4)c3C[C@H]2CN1C(=O)c1ccccc1	-0.357
C=C(COC)C(=O)CC[C@H](OC(=O)c1ccccc1-c1ccccc1C(=O)O)c1ccc(OCCO)cc1	-0.237
